Whole data set: some 33,000 sequences, median “E-score (-0.5 to 0.5)” near -0.016, cut for the highest 2% near 0.3. The sample as a whole holds a higher share of the highest values than the screen did.
Target: T1, Yer184c (UniProt P39961)
T1 sequence: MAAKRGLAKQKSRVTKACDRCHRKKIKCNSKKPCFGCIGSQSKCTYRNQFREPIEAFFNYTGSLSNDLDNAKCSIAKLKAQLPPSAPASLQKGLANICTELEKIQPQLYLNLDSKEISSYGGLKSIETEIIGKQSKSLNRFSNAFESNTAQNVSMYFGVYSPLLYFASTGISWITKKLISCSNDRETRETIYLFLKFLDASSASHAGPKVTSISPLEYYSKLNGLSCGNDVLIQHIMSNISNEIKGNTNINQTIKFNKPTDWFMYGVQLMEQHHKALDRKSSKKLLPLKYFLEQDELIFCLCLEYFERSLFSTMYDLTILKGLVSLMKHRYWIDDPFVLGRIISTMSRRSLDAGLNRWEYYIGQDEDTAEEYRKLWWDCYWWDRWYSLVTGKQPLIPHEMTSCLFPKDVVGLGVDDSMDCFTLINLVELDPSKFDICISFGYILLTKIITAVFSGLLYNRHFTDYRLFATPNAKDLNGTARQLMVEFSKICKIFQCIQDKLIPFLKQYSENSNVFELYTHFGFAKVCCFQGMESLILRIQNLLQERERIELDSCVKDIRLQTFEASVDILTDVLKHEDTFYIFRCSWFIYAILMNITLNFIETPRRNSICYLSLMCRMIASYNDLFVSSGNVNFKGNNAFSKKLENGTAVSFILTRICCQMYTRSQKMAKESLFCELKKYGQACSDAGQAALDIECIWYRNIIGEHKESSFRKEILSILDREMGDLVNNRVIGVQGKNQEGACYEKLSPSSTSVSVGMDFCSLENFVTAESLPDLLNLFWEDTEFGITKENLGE
Test: PBM E-score (8-mer binding enrichment) (E-score (-0.5 to 0.5)); higher = stronger / more preferred TF binding
Conditions: protein concentration: 100 nM; construct: GST-full length
In short: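 E-scores (a modified Wilcoxon-Mann-Whitney statistic) were assigned by the Universal PBM Analysis Suite to every ungapped eight-base word pooled with its reverse complement. The input came from universal all-10-mer Agilent arrays made double-stranded by primer extension and probed with GST-tagged yeast transcription factors at about 100-200 nM. Fluorescent anti-GST detected bound protein, and masliner normalised the scans.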

Sequence | PBM E-score
TCGGTAGA | 0.307
AGGCGATC | -0.168
AGGTCGAA | -0.0466
TATTAAAA | 0.318
CGCGGAGC | 0.171
ACGTTGCC | -0.14
ATTGCGGC | 0.0068
GACACCTA | -0.129
ACGCTTCC | 0.0165
AATTCCGG | 0.387
GCCCCGGA | 0.234
TGCAAGCA | -0.0504
GGGCCGAC | 0.132
GCGAATGA | 0.149
ATGCCAAA | -0.0656
CTCCGCAG | -0.136
ACCATTCA | 0.00717
CCAGCCCA | -0.258
ACTTGCCG | 0.142
GCCGTAGA | 0.322
CGTTCGGC | 0.27
TTTATAAA | 0.348

Sequence | PBM E-score
CTCTCATA | -0.0704
ATTCTCGC | -0.192
CCGAAAAA | 0.371
ACGACCGG | 0.0371
TAGCGAGA | 0.00559
CCGCGGAG | 0.333
CGCTAATC | -0.0149
ACTTCGGA | 0.337
ATTGAGTA | 0.191
CGGGCCGC | 0.137
AAAATTAT | 0.316
CTCCGGTA | 0.218
AGGCTTTA | -0.154
ACCGAATA | 0.173
TATAAAAA | 0.373
CGACCACA | -0.136
CAAGGGTA | -0.254
AATGGGTC | -0.184
TATTCTAA | 0.181
CGAGGTTC | 0.116
AAATATCA | 0.124
CGCCGAAA | 0.293

Sequence | PBM E-score
GACGCATA | 0.0516
CGTCCGGA | 0.323
CCGGCGCA | 0.277
GTCGCCTA | -0.157
CATCTTGC | 0.0249
ACATCCGC | 0.252
GTGAGGGA | -0.252
AAGAGAAT | 0.0316
AATCGGCC | 0.146
AGGGCAAC | -0.00172
GCCCAGTA | -0.14
CACTGTCC | 0.0762
CCCGGCAG | 0.131
CAAATAGC | 0.0894
ACGGCAGC | 0.161
CATCGAAG | -0.0421
AGTCGGAA | 0.245
GTTTCAGA | 0.0364
CGATAGCA | -0.114
ACCTTGAG | -0.0404
CATGCCTA | -0.261
ATCCGGGC | 0.363

Sequence | PBM E-score
ATCCGAAT | 0.419
CTCTAACA | 0.0218
CTCTTAGA | 0.0666
ATAGAATC | 0.128
AATTAATA | 0.407
TACGGCAA | 0.158
GCGGACCA | 0.243
AAAATCGG | 0.15
TCGTACCA | 0.099
AATCCGTA | 0.0372
AATTAATT | 0.0189
GTCCGGGA | 0.342
AAATATAA | 0.327
AGTACTAG | 0.0969
ATATGGCA | -0.15
AAACGGAG | 0.152
CCGAACTC | 0.246
CACGGCCA | 0.131
ACGCGACA | -0.0168
CGGAATTA | 0.352
AGCGGAGA | -0.0382
TCCGAAGA | 0.376

From the supplement of paper PMC3334620
